High-throughput results deposited in PubChem by PCMD.
C1s inh = blocks human complement C1s protease activity; mean inhibition % of two 10-compound mixtures (stronger effect = higher value), % at 5 µM (by protocol); AID 538; purified C1s, fluorogenic AMC substrate, pooled mixtures; P09871; 62,000 tested, 0.16% active;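 active = inhibition above 20% in each of the two 10-compound mixture wells holding the compound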
Cathepsin G inh = blocks human cathepsin G enzyme activity | inhibition, % at 5 µM (by protocol) | 62,000 tested, 0.2% active | P08311 | AID 581 | purified enzyme, AMC-tetrapeptide fluorescence, pooled mixtures;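 active = inhibition above 20% in each of the two mixture wells holding the compound; inactive = inhibition of 20% or less in either well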
FXIIa mix inh = factor XIIa (human) inhibition, mixture screen; P00748; purified FXIIa, fluorogenic substrate, pooled mixtures; inhibition, % at 5 µM; 62,000 tested, 0.2% active
Target sequence (P00748 20-372 limits assumed): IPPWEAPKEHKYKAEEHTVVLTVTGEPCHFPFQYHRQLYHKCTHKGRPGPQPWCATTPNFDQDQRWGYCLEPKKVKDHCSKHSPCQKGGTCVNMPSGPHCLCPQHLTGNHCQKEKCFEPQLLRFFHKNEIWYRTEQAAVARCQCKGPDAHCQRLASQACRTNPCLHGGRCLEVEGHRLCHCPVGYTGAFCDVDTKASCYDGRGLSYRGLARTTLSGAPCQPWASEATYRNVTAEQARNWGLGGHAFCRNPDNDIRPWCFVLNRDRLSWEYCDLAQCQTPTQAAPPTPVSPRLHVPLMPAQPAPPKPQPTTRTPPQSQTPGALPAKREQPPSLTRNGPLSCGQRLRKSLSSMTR
Target sequence (P00748 373-615 limits assumed): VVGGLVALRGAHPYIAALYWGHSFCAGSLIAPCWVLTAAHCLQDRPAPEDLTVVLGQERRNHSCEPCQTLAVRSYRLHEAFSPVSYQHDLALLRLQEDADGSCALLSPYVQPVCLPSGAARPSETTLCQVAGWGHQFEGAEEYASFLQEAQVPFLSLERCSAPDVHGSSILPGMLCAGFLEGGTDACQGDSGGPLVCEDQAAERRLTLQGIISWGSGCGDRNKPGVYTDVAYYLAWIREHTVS
FXIa inh mix = factor XIa (human) inhibition, mixture screen; P03951; AID 680; inhibition, % at 5 µM; purified FXIa, fluorogenic substrate, pooled mixtures; 62,000 tested, 0.19% active;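 also: each value is inhibition by a whole ten-compound pool holding the compound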
Hits are given with their value; i = inactive. Compounds with a hit are over-represented: about 0.5% of the library has one in this group of screens. Rule as the data show it, unless noted: active = inhibition above about 20% (passing the limit was not always enough); inactive = the rest.

SMILES | C1s inh | Cathepsin G inh | FXIIa mix inh | FXIa inh mix
O=C1CSC(=Nc2ccc(O)cc2)N1c1ccc(O)cc1 | i | 39 | i | i
Cc1ccc(C)c(/C(O)=C2\C(=O)C(=O)N(CCCN(C)C)C2c2cccnc2)c1 (stereo unspecified) | i | i | i | i
O=C(c1csc2c1CCCC2)N1CCN(c2ncccn2)CC1 | i | i | i | i
COC(=O)c1cc(Br)c(=O)n(Cc2ccc(OC)c(OC)c2)c1 | i | i | i | i
CCCCN1C(=O)/C(=C2\SC(N3CCCCC3)=NC2=O)c2ccccc21 | 23 | i | i | i
O=c1[nH]c(CN2CCc3ccccc3C2)nc2ccccc12 | i | 48 | i | i
CCOc1cc(NC2CS(=O)(=O)CC2O)c(OCC)cc1NC(=O)c1ccccc1 (stereo unspecified) | i | i | i | i
Cn1c(=O)oc2cc(S(=O)(=O)Nc3ccc4c(c3)OCO4)ccc21 | i | i | 45 | i
COc1ccccc1-c1nc(-c2ccc(Br)cc2)no1 | i | i | 28.6 | i
C=C(C)Cn1c(COc2ccccc2)nnc1SCC(=O)O | i | i | i | i
CC(=O)NC(=O)NC1CSCC1OC(C)=O (stereo unspecified) | 58 | i | i | i
O=C(NCc1ccccn1)c1cc(-c2ccccc2)on1 | i | i | i | i
CCOC(=O)Cn1cnc2sc3c(c2c1=O)CCC3 | i | i | 57 | i
CCc1nc2ccccc2n(CC)c1=O | i | i | i | i
O=C(NCCN1CCOCC1)c1noc2c1CCc1ccccc1-2 | i | 90.1 | i | i
C=CCn1c(SCC(=O)NCc2ccc3c(c2)OCO3)nnc1C1COc2ccccc2O1 (stereo unspecified) | i | i | i | 33
CCn1c(SCC(=O)NCCOC)nc2sc(C)c(C)c2c1=O | i | i | i | i
CCc1ccccc1N(C(=O)c1cccs1)C1C=CS(=O)(=O)C1 (stereo unspecified) | 60.2 | i | i | i
COc1ccc(-c2cc(C(=O)Nc3c(C)nn(Cc4ccccc4Cl)c3C)no2)cc1 | i | 52 | i | i
C=CCn1nnc2sc3c(c2c1=O)CCC(C)C3 (stereo unspecified) | i | i | i | i
Cn1c(=O)c2cc(NC(=O)c3ccccc3Cl)c(=O)oc2n(C)c1=O | i | 20 | i | 33
O=C(Nc1ccccc1O)c1cc(S(=O)(=O)N2CCOCC2)ccc1Cl | i | i | i | i
COc1ccc(OCC(=O)Nc2ccc(N3CCOCC3)cc2)cc1 | i | i | i | i
COc1ccc(N2CCN(c3nc4c(c(=O)[nH]c(=O)n4C)n3CCCc3ccccc3)CC2)cc1 | i | i | i | i
Cc1ccc(-c2nn3c(C)nnc3s2)cc1NC(=O)c1ccc(OC(C)C)cc1 | i | i | i | 22
SMILES | C1s inh | Cathepsin G inh | FXIIa mix inh | FXIa inh mix
COCCN1C(=O)c2ccccc2C(C(=O)NCc2ccco2)C1c1c[nH]c2ccccc12 (stereo unspecified) | i | i | i | i
COc1cccc(C2NC(=O)NC(C)=C2C(=O)Nc2cccc(C)c2C)c1 (stereo unspecified) | i | i | 21 | i
O=C(O)CSC12CC3CC(C1)CC(C(=O)O)(C3)C2 | i | i | i | 24
Cc1nn(C)c(C)c1NC(=O)c1ccnn1C | 21 | i | i | i
CCC(=O)Nc1ccc(NC(=O)CSc2nnnn2C(C)C)cc1 | i | i | i | 27
O=C(NCCN1CCN(C(=O)c2cccs2)CC1)c1cccs1 | i | i | i | i
c1cc(-c2nc3cc(Oc4ccc5oc(-c6ccncc6)nc5c4)ccc3o2)ccn1 | i | i | i | i
COc1ccc(C2=CC(c3c(C)nn(-c4ccccc4)c3Cl)n3nnnc3N2)cc1OC (stereo unspecified) | i | i | i | i
O=C(CN1C(=O)C2(OCCO2)c2ccccc21)c1ccc(Br)cc1 | i | i | i | i
CCn1c(C)nc2cc(C(=O)n3cc(C(=O)c4cc(F)ccc4O)cn3)ccc21 | 25.3 | i | i | i
Cn1c(SCC(=O)NCc2ccc3c(c2)OCO3)nnc1C1COc2ccccc2O1 (stereo unspecified) | i | i | i | i
O=C(Nc1ccc(-n2cnnn2)cc1)C1CCC1 | i | i | 20.2 | i
CCN(CC)C(=O)C(C)OC(=O)c1ccc(O)cc1 (stereo unspecified) | i | i | i | i
CCOC(=O)C(C)(C)C(=O)C(C)(C)C(O)c1ccccn1 (stereo unspecified) | i | i | i | i
CCCNC(=O)c1noc2c1CCc1ccccc1-2 | i | 60.9 | i | i
Cc1ccc(NC(=O)c2ccc(S(=O)(=O)NCC3CCCO3)cc2)cc1 (stereo unspecified) | i | i | 22 | i
O=C(CSc1nc2ccccc2o1)Nc1ccccc1N1CCCCCC1 | i | i | i | 38
COc1ccc(-c2nc(SC)n(C(=O)c3ccco3)n2)cc1 | 62.7 | 20.0 | i | 23.8
Cc1cc(NC(=O)c2noc3c2CCc2ccccc2-3)n(-c2ccccc2)n1 | i | 59 | i | i
O=c1c(-c2ccco2)[n+]([O-])c2ccccc2n1OCc1ccccn1 | 29 | i | i | 29
Cc1cc(NS(=O)(=O)c2ccc(NC(=O)COc3ccccc3C(C)C)cc2)no1 | 25 | i | i | i
COCCCNC(CC(=O)Nc1ccccc1C(=O)OC)C(=O)O (stereo unspecified) | 22 | i | i | i
COCCN1C(=O)c2ccccc2C(C(=O)NCCCN2CCCC2)C1c1c[nH]c2ccccc12 (stereo unspecified) | i | i | i | 37
C=CCSC1=N/C(=C\c2ccc(C)o2)C(=O)S1 | i | i | i | i
O=C1N(CC(=O)N2CCc3ccccc32)CCN1Cc1ccccc1Cl | i | i | i | i
SMILES | C1s inh | Cathepsin G inh | FXIIa mix inh | FXIa inh mix
c1cncc(-c2nc3ccccc3o2)c1 | i | i | i | i
O=C(Cc1ccc(-c2ccccc2)cc1)NCCN1CCOCC1 | 24.3 | i | i | i
CCc1nc(SCC(=O)N2CCCc3ccccc32)c2c(=O)n(C)c(=O)n(C)c2n1 | i | i | i | i
Cc1nn(Cc2ccc(Cl)cc2)c(C)c1NC(=O)c1cc(-c2ccc3c(c2)OCO3)on1 | i | i | i | i
COc1cccc(N2C(=O)N(c3ccccc3Cl)C3CS(=O)(=O)CC32)c1 (stereo unspecified) | 23 | i | i | i
Cc1cc(NC(=O)c2noc3c2CCCC3)nn1Cc1ccc(Cl)cc1 | i | i | i | i
COc1ccc2c(c1)CCc1c(C(=O)NCCCn3ccnc3)noc1-2 | i | 36 | i | i
COc1ccc2c(c1)CCc1c(C(=O)NCCc3ccc(OC)c(OC)c3)noc1-2 | i | i | i | i
CCCc1[nH]nc2c1C(c1cn[nH]c1-c1ccc(F)cc1)C(C#N)=C(N)O2 (stereo unspecified) | i | i | i | 21
CCCC(=O)c1c(NC(C)C)cc(C)oc1=O | i | i | i | i
Cc1cc(C)c(S(=O)(=O)NCc2cn3c(C)csc3n2)cc1C | i | i | i | i
CCOC(=O)C1=C(C)N(C)C(C)=C(C(=O)OCC)C1c1ccccn1 | i | i | i | i
O=C(NCc1ccco1)c1cc2nc(C3CC3)cc(C(F)(F)F)n2n1 | i | i | i | i
COc1ccc(OC)c(C(C)NC(=O)c2ccco2)c1 (stereo unspecified) | i | i | i | i
COc1ccc2c(c1)CCc1c(C(=O)Nc3cc(C)n(Cc4ccc(Cl)cc4)n3)noc1-2 | i | 65.8 | i | i
COCC(C)NC(=O)c1noc2c1CCc1cc(OC)ccc1-2 (stereo unspecified) | i | 39 | i | i
